Assay results as given in PubChem BioAssay (Tox21).
Results filed as inconclusive are left out. Activity calls are given as the source filed them. The call rests on the fitted dose curve; in most records, active means well fitted curve in the direction sought with a large enough effect in the repeat runs; inconclusive means weak or mixed curves; inactive means no such curve, though single readings can be large; an effect the other way counts as inactive or inconclusive.

Legend:
[1] = Caspase-3/7 induction in HepG2 cells by small molecules, qHTS assay (AID 1346978); further: nearly all actives have a fitted effect of over 15% in size
How it was run: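 Caspase-3/7 induction was measured by Caspase-Glo 3/7 luminescence (30 min, room temperature) after a 17 hr compound exposure of wild-type HepG2 cells seeded at 2,000 per well and pre-incubated 5 hr.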

[2] = Caspase-3/7 induction in CHO-K1 cells by small molecules, qHTS cell viability counter screen (AID 1346979); further: nearly all actives have a fitted effect of over 35% in size; further: potency means the concentration at half of the fitted maximal effect
How it was run: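 Cells (CHO-K1, wild type) are plated at 1,500 per well and incubated 5hr. Test compounds in DMSO are then pinned in, followed by 16hr at 37C and 5% CO2. Viability is read by CellTiter-Fluor fluorescence after 1hr.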

[3] = Caspase-3/7 induction in CHO-K1 cells by small molecules, qHTS assay (AID 1346980); further: nearly all actives have a fitted effect of over 15% in size
How it was run: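 Luminescent Caspase-Glo 3/7 read (30min, room temperature) quantified apoptosis induction. Cells were wild-type CHO-K1, treated with compound for 17hr at 37 C and 5% CO2.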

[4] = molecular target: Nuclear receptor subfamily 1 group I member 2 (Homo sapiens) (UniProt O75469); assay: Human pregnane X receptor (PXR) small molecule agonists, qHTS assay (AID 1346982); further: nearly all actives have a fitted effect of over 35% in size; further: potency means the concentration at half of the fitted maximal effect
How it was run: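 Luminescence (ONE-Glo, 30 min RT) after 24 hr compound exposure of PXR-Luc HepG2 cells; cells rested 5 hr post-plating in 5% charcoal-stripped FBS medium.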

[5] = molecular target: Nuclear receptor subfamily 1 group I member 2 (Rattus norvegicus) (UniProt Q9R1A7); assay: Rat pregnane X receptor (rPXR) activation by small molecules, qHTS assay (AID 1346983); details: rPXR luciferase reporter cells, One-Glo luminescence, 24 h; max activation: stronger effect = higher value; further: nearly all actives have a fitted effect of over 20% in size
How it was run: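 Luminescent readout (One-Glo luciferase, 30 min room temperature) followed 24 hr compound treatment at 37 C of rPXR cells plated 2,000 per well and preincubated 5hr; qHTS format with compounds delivered in DMSO.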

[6] = molecular target: Nuclear receptor subfamily 1 group I member 2 (Homo sapiens) (UniProt O75469); assay: Human pregnane X receptor (PXR) activation by small molecules, qHTS assay (AID 1346985); further: nearly all actives have a fitted effect of over 40% in size; further: potency means the concentration at half of the fitted maximal effect
How it was run: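 DPX-2 cells (HepG2 co-transfected with a PXR response element and a CYP3A4-promoter luciferase construct) were seeded at 2,000 per well, rested 5 hr at 37C, then exposed to DMSO-dissolved compounds for 24 hr. Activation was read as luciferase luminescence.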

[7] = molecular target: Cytochrome P450 2D6 (Homo sapiens) (UniProt P10635); assay: Cytochrome P450 Family 2 Subfamily D Member 6 (CYP2D6) small molecule antagonists: luciferase reporter qHTS assay (AID 1671196); further: nearly all actives have a fitted effect of over 50% in size; further: potency means the concentration at half of the fitted maximal effect
How it was run: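 Inhibition of CYP2D6 was gauged by loss of luminescence, since light produced tracks the luciferin generated from a proluciferin substrate. A 10 min room-temperature preincubation preceded 1 h NADPH-supported turnover.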

[8] = molecular target: Cytochrome P450 2C19 (Homo sapiens) (UniProt P33261); assay: Cytochrome P450 Family 2 Subfamily C Member 19 (CYP2C19) small molecule antagonists: luciferase reporter qHTS assay (AID 1671197); further: nearly all actives have a fitted effect of over 65% in size; further: potency means the concentration at half of the fitted maximal effect
How it was run: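 P450-Glo CYP2C19 screening system; proluciferin substrate; DMSO compound stocks; 10 min RT preincubation; NADPH regeneration, 1 h at 37C; luciferin detection reagent, 20 min RT; luminescence as RLU.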

[9] = Caspase-3/7 induction in HepG2 cells by small molecules, qHTS cell viability counter screen (AID 1346981); further: nearly all actives have a fitted effect of over 30% in size; further: potency means the concentration at half of the fitted maximal effect
How it was run: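 Counter screen for cytotoxicity: HepG2 exposed 16 hr to compounds, then CellTiter-Fluor viability signal (fluorescence, 1 hr reagent incubation).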

[10] = molecular target: Nuclear receptor subfamily 1 group I member 2 (Homo sapiens) (UniProt O75469); assay: CYP3A4 induction through human pregnane X receptor (PXR) by small molecules, qHTS assay (AID 1346984); further: nearly all actives have a fitted effect of over 40% in size
How it was run: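 DPX-2 reporter cells; 24h cpd, 37C; Luciferin-IPA 3uM final x3h; One-Glo 30 min RT; lumi read.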
On the % scale 0 is the no-effect control and ±100 the full control effect.

Sequence of Nuclear receptor subfamily 1 group I member 2 (Homo sapiens) (O75469 whole entry, looked up): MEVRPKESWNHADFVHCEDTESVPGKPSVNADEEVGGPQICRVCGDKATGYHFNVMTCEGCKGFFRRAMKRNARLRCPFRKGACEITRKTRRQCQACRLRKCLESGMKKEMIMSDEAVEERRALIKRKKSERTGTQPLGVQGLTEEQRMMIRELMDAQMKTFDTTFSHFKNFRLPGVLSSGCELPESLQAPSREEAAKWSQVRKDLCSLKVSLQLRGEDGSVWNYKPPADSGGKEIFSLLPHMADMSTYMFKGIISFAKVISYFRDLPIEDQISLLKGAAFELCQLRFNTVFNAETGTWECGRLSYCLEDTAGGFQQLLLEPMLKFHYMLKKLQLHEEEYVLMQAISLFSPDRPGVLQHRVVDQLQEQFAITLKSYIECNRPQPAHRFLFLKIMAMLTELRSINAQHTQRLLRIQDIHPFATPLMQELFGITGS
Sequence of Nuclear receptor subfamily 1 group I member 2 (Rattus norvegicus) (Q9R1A7 whole entry, looked up): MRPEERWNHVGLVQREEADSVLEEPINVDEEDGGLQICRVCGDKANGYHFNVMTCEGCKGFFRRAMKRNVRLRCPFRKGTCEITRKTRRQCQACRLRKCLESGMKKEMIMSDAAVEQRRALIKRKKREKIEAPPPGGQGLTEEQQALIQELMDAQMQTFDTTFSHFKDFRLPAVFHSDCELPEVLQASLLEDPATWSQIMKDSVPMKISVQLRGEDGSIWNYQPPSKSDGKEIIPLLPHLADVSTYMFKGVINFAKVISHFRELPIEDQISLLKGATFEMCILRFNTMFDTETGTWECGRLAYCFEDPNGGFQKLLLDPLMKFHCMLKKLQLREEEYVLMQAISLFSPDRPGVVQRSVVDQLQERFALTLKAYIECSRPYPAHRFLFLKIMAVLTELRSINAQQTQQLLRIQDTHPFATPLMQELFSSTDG
Sequence of Cytochrome P450 2D6 (Homo sapiens) (P10635 whole entry, looked up): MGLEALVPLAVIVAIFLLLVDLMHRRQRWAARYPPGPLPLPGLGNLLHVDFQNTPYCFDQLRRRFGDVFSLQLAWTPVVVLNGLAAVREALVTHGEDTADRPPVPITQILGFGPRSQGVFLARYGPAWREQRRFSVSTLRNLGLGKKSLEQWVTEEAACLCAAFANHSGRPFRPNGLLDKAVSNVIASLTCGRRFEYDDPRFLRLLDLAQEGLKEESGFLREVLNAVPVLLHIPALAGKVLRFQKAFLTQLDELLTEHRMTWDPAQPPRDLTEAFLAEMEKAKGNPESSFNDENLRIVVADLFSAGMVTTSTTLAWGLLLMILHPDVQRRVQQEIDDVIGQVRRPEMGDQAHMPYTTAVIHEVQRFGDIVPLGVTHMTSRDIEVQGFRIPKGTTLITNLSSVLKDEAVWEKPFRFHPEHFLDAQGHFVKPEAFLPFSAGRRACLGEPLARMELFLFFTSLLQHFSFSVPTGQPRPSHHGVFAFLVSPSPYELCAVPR
Sequence of Cytochrome P450 2C19 (Homo sapiens) (P33261 whole entry, looked up): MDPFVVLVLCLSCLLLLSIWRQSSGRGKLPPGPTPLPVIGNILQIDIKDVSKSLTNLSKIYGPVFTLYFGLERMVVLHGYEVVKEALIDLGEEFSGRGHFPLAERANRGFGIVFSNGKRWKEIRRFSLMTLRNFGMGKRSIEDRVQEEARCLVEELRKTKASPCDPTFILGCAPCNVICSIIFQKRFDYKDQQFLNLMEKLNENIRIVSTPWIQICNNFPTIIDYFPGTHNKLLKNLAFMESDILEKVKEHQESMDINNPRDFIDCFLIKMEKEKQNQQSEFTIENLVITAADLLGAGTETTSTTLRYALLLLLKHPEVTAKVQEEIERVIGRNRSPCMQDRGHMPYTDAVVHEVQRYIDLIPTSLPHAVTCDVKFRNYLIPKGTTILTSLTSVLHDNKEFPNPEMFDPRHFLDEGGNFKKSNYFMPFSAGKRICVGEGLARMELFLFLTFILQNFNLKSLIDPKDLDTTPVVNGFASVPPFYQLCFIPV

OCCN1CCN(CCCN2c3ccccc3C=Cc3ccccc32)CC1
active: Potency [4] 6.68 µM | Potency [6] 10 µM | Potency [7] 13.8 µM
inactive: Potency [1] | Potency [2] | Potency [3] | max activation [5] -15.2% | Potency [8]

CN(C)CCN(Cc1ccccc1)c1ccccn1
active: Potency [4] 6.68 µM | Potency [7] 0.219 µM
inactive: Potency [1] | Potency [3] | Potency [9] | max activation [5] 2.98% | Potency [10] | Potency [6]

CCCCCCOC(=O)NC(=N)c1ccc(NCc2nc3cc(C(=O)N(CCC(=O)OCC)c4ccccn4)ccc3n2C)cc1
active: Potency [2] 29.8 µM | Potency [4] 11.9 µM | Potency [8] 2.19 µM
inactive: Potency [1] | Potency [3]

C=CC(=O)OCCOCCOC(=O)C=C
active: Potency [2] 15.4 µM | Potency [9] 61.4 µM
inactive: Potency [1] | Potency [4] | Potency [7]

O=C(O)C1(C(=O)Nc2ccc(Cl)cc2Cl)CC1
inactive: Potency [1] | Potency [3] | Potency [9]
active: Potency [4] 24.3 µM

C[C@@H](c1ncncc1F)C(O)(Cn1cncn1)c1ccc(F)cc1F (stereo not given in full)
inactive: Potency [1] | Potency [2] | Potency [3] | Potency [9] | Potency [7]

CCCCCCCCCCCCCCCCOS(=O)(=O)O
inactive: Potency [1] | Potency [3] | Potency [9] | Potency [4]

O=C1c2ccccc2S(=O)(=O)N1CCCCN1CCN(c2ncccn2)CC1
active: Potency [7] 1.38 µM
inactive: Potency [1] | Potency [2] | Potency [3] | Potency [9] | max activation [5] 0.873% | Potency [8]

CCCCC1=NC2(CCCC2)C(=O)N1Cc1ccc(-c2ccccc2-c2nn[nH]n2)cc1
inactive: Potency [1] | Potency [3] | Potency [4] | max activation [5] -1.35% | Potency [10] | Potency [6] | Potency [7]
active: Potency [2] 29.8 µM

CCCCc1ncc(/C=C(\Cc2cccs2)C(=O)O)n1Cc1ccc(C(=O)O)cc1
inactive: Potency [1] | Potency [2] | Potency [3] | Potency [9] | max activation [5] -2.02% | Potency [7] | Potency [8]

C=CC(=O)OCCOc1ccccc1
inactive: Potency [1] | Potency [3] | Potency [9]

Nc1ccc([N+](=O)[O-])c(C(F)(F)F)c1
active: Potency [2] 29.8 µM
inactive: Potency [1] | Potency [3] | Potency [4] | Potency [7]

CCN(CC)CCOC(=O)C(Cc1cccc2ccccc12)CC1CCCO1 (stereo not given)
inactive: Potency [1] | Potency [2] | Potency [3] | Potency [9] | max activation [5] 10.4%
active: Potency [7] 2.75 µM
